Experimental findings from PubChem BioAssay AID2501 (Southern Research Specialized Biocontainment Screening …, 2010) are described below.

In all, about 2,200 compounds went through this assay and about 1,200 (55%) were called active. Cut-off not given; nearly all actives show IC50 up to about 92 µM. So high a share suggests a set chosen from earlier hits. The list shows a part of the results.

A short description of this test: counter assay for TAg ATPase ADP read-out – biochemical, ADP-Hunter, fluorescence, counter-screen (AID 2501).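 Further: purified T antigen ATPase.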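 On inhibition: higher means more inhibition.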 The conditions noted are these: series mostly up to 100 µM.
`Cc1cc(=O)[nH]c(N/N=C/c2c[nH]c3ccccc23)n1`: the IC50 was 5.41 µM (active). Consider `O=S(=O)(c1ccc(NC(=S)N2CCN(c3ccc(O)cc3)CC2)cc1)N1CCOCC1`, for which the IC50 is 4.49 µM (active).

In the case of `CCOc1cc2[nH]c(=O)n(Cc3ccc(C(=O)NCCCN4CCCC4=O)cc3)c(=O)c2cc1OCC`, the IC50 entry was “inactive”. Next, `CC(=O)Nc1ccc(OCCOc2ccc(/C=C3\C(=N)N4N=C(C)SC4=NC3=O)cc2)cc1`: “inactive”; `COc1cc(C#CC#CCN2CCCCC2)ccc1O`: 5.76 µM (active). For the molecule `O=C(CN1C(=O)S/C(=C\C=C\c2ccccc2)C1=O)Nc1ccc(C(=O)O)cc1`, the IC50 entry is “inactive”.

With `CCOC(=O)C1=C(O)C(=O)N(Cc2cccnc2)C1c1ccc(OC)cc1` (stereo unspecified), the IC50 entry is “inactive”. For `O=C(/C=C/c1ccco1)NCC1OCCc2ccccc21` (stereo unspecified), the IC50 result was “inactive”. As to `COc1ccc2c(c1)c(C(=O)N/N=C/c1ccc(O)c(O)c1)c(C)n2C`, the IC50 is 14.6 µM (active). As to `O=C(COc1ncnc2sccc12)N1CCN(c2ccccc2)CC1`, the IC50 entry was “inactive”. Regarding `Cc1cc(=O)c2ccccc2s1`, the IC50 result is “inactive”.

`COc1cc(/C=N/NC(=S)Nc2cccc(C(=O)O)c2)ccc1O`: the IC50 was 2.66 µM (active). On to `COC(=O)CN1C(=O)[C@@H]2[C@H](C1=O)[C@@H]1CC(C(=O)OC)=C[C@@H](C(=O)OC)[C@@H]3C1=C(C(=O)[C@]3(C)NC(=O)c1ccccc1)[C@@H]2C`, for which the IC50 entry is “inactive”. Turning to `COc1cc(OC)c(C2CC(=O)N3CN(c4ccc(C)cc4)CSC3=C2C#N)cc1OC` (stereo unspecified), the half-maximal inhibitory concentration (IC50) is 68 µM (active). As to `COc1ccc(CNc2ccc(N3CCOCC3)cc2)cc1`, the IC50 is 10.5 µM (active). Take `Cc1ccccc1C(=O)Nc1nnc(CC(=O)N/N=C/c2cn(Cc3ccccc3)c3ccccc23)s1`: the IC50 entry is “inactive”. Take `O=C1ON=C(c2ccccc2)/C1=C/c1ccccc1`: the IC50 entry was “inactive”.

In the case of `O=C(C1=C[C@H](C2CCCCC2)C[C@H](OCCCCO)O1)N1CCN(Cc2ccc3c(c2)OCO3)CC1`, the IC50 result is “inactive”. Regarding `Cc1ccc(CNc2ccc(N3CCOCC3)cc2)cc1`, the concentration for half-maximal inhibition (IC50) is 3.89 µM (active).

For `COc1ccc(N2CCC(CNC(=S)Nc3c(C)cc(C)cc3C)C2)cc1` (stereo unspecified), the IC50 is 12.1 µM (active). As to `Fc1ccccc1CSc1nnnn1-c1ccc2c(c1)OCO2`, the IC50 result is “inactive”. Consider `Cc1ccc(C(C)NC(=S)NCc2ccc(F)cc2)cc1C` (stereo unspecified), for which the IC50 is 33.9 µM (active).

On to `Oc1ccc(NCc2cccs2)cc1`, for which the IC50 was 4.39 µM (active). Next, `COc1cc(/C=N/NC(=O)c2ccc3nc[nH]c3c2)ccc1O`: 5.28 µM (active). `CCOc1ccc(OCCC(=O)OCC(=O)N2CCN(S(=O)(=O)c3ccc(C)cc3)CC2)cc1`: the IC50 is 10.1 µM (active).

As for `O=C(O)C(Cc1ccccc1)N1C(=O)/C(=C/C=C/c2ccco2)SC1=S` (stereo unspecified), the IC50 result was “inactive”. For the molecule `CN(C)c1ccc(NC(=O)c2cccc(N3C(=O)CCC3=O)c2)cc1`, the IC50 is 6.4 µM (active). As to `CCn1c(SCC(=O)Nc2ccccc2C)nnc1-c1ccccc1O`, the IC50 entry is “inactive”. Next, `Cc1cc(C)c(S(=O)(=O)/N=C2/C=C(SCC(=O)O)C(=O)c3ccccc32)cc1C`: “inactive”; `Oc1ccc(N=Cc2ccc(O)c(O)c2)cc1`: 2.65 µM (active); `C=CC(=O)Oc1ccc(N2Cc3ccccc3C2=O)cc1`: 8.19 µM (active). Next, `COC1=CC(=O)C(O)=C(CCCCCCC/C=C/CCCCCCCC2=C(O)C(=O)C=C(OC)C2=O)C1=O`: “inactive”; `N#Cc1c(N2CCCCC2)nc(N)c2c(N)nc(SCC(=O)O)cc12`: “inactive”. As to `COc1ccc(C(C)=O)cc1COC(=O)CCNS(=O)(=O)c1ccc(C(C)=O)cc1`, the IC50 result is “inactive”.

For `CCOc1cc(/C=N\NC(=O)Cn2nnc3ccccc32)ccc1O`, the IC50 was 5.43 µM (active). In the case of `Cc1ccn2cc(-c3ccc(O)c(O)c3)nc2c1`, the IC50 was 7.1 µM (active). Next, `CCOc1cc(/C=N/n2cnnc2)ccc1O`: 6.86 µM (active); `O=C1CCCC(O)=C1N=Nc1ccc(C(=O)O)cc1`: “inactive”; `Cc1cc(SCC(=O)N/N=C/c2ccc(O)c(O)c2)nc2ccccc12`: 5.75 µM (active).

With `CNC(=O)COc1ccc(C=O)cc1OC`, the IC50 result is “inactive”.

Regarding `N#CC1=C(N)C2=C(N3CCCCC3)CCCC2C1(C#N)C#N` (stereo unspecified), the IC50 is 8.2 µM (active).

In the case of `Oc1cnn(-c2ccccc2)c1`, the IC50 is 7.63 µM (active).

For `Oc1ccc(/C=N/Nc2ccc(C(F)(F)F)cn2)cc1O`, the IC50 is 5.59 µM (active). On to `NC(=O)[C@@H]1CCCCNc2c(I)cc([N+](=O)[O-])cc2C(=O)N[C@@H](CCC(=O)O)C(=O)N[C@@H](CO)C(=O)N1`, for which the IC50 entry is “inactive”. `Clc1cc(NCc2cccs2)ccc1N1CCOCC1`: the IC50 was 31.5 µM (active).

Turning to `C=CCN1CCN(C(=O)c2c(-c3ccccc3)noc2C)CC1`, the IC50 result was “inactive”.

For the molecule `O=C1OC(c2ccc(Cl)cc2)=N/C1=C\C=C\c1ccco1`, the IC50 entry was “inactive”. Consider `CC(=O)Nc1cccc(C(=O)OCC(=O)Nc2nnc(-c3ccccc3)o2)c1`, for which the IC50 entry was “inactive”. As to `O=C(Nc1cccc2c1CCCC2)c1ccccc1Cl`, the IC50 entry was “inactive”. In the case of `O=C(/C=C/c1ccco1)Nc1cccc(C(=O)Nc2ccccc2C(=O)O)c1`, the IC50 entry was “inactive”.

Regarding `COc1cc(/C=C(\C#N)C(=O)N2CCc3ccccc32)ccc1O`, the IC50 is 2.3 µM (active).

As for `Cc1sc2nc(CSc3ccc([N+](=O)[O-])cc3)[nH]c(=O)c2c1C`, the IC50 result is “inactive”. As for `CCCc1cc(=O)[nH]c(Nc2ccc(O)cc2)n1`, the IC50 was 3.17 µM (active). `O=C(O)CCC1c2cc3c4cc2OC2Oc5cc6c(cc51)C(CCC(=O)O)c1cc5c7cc1OC(O6)c1cc6cc(c1)Oc1cc(cc(C(=O)O)c1)Oc1cc8cc(c1)C(Oc1cc(c(cc1C5CCC(=O)O)C3CCC(=O)O)OC(O4)c1cc(cc(c1)Oc1cc(cc(C(=O)O)c1)O8)Oc1cc(cc(C(=O)O)c1)Oc1cc(cc2c1)Oc1cc(cc(C(=O)O)c1)O6)O7` (stereo unspecified): the IC50 result is “inactive”. As to `Nc1nc(-c2cccs2)c(NC(=O)c2ccccc2)s1`, the IC50 was 10.4 µM (active).

For the molecule `COc1cc(OC)cc(C(=O)NCC(=O)N2CCN(c3ccc(O)cc3)CC2)c1`, the IC50 is 8.71 µM (active). As for `NC(=O)Cn1c(=O)n(Cc2ccco2)c(=O)c2c3c(sc21)CCCCC3`, the IC50 result was “inactive”. `O=C(Nc1ccc(Nc2ccccc2)cc1)N1CCOCC1`: the IC50 was 3.84 µM (active).

Consider `Cc1ccc(C)c(S(=O)(=O)Nc2ccc(O)cc2)c1`, for which the IC50 was 6.11 µM (active). Turning to `Cc1ccccc1Nc1c(-c2ccccn2)nc2ccccn12`, the IC50 is 10.9 µM (active). Regarding `Cc1nnc(NC(=O)c2cc(-c3ccco3)nc3ccccc23)s1`, the IC50 result is “inactive”. On to `O=c1[nH]c(=S)[nH]c2c1C(c1ccc(Br)cc1)c1c([nH]c(=S)[nH]c1=O)O2`, for which the IC50 entry was “inactive”. To `CCCCn1c(=O)c2ccccc2n2c(=S)[nH]nc12` belongs 11.3 µM (active). As for `COc1ccc(N2C(=NC(C)=O)SC3CS(=O)(=O)CC32)cc1OC` (stereo unspecified), the IC50 result is “inactive”. To `OCc1ccccc1SSc1ccccc1CO` belongs “inactive”. To `CN(C)C(=S)Nc1ccc(N2CCOCC2)cc1` belongs 2.52 µM (active); to `O=C(NN1C(=O)/C(=C/c2cc([N+](=O)[O-])ccc2O)SC1=S)c1ccccc1O`, “inactive”; to `CC(=O)Nc1cccc(NC(=O)COc2ccc3c(c2)OCO3)c1`, “inactive”. In the case of `CCOC(=O)C1CCCN(C(=O)Cn2sc3nc(C)cc(C)c3c2=O)C1` (stereo unspecified), the IC50 result is “inactive”. For `CC1(C)OC(=O)C(=NNc2ccc(O)cc2)C(=O)O1`, the IC50 is 3.09 µM (active).

Regarding `Nc1ccc(-c2sc(N)nc2-c2ccccc2)cc1`, the IC50 is 8.36 µM (active).

Take `O=c1[nH]c2ccc(NCc3ccc(F)cc3)cc2[nH]1`: the IC50 was 5.43 µM (active).

As to `Cc1cccn2c(CN(C)CCC3CCCCO3)c(C(=O)N3CCCCC3)nc12` (stereo unspecified), the IC50 result is “inactive”.

For the molecule `CCC(C)N(C(=O)COC(=O)/C=C/c1ccc(O)c(OC)c1)C1CCS(=O)(=O)C1` (stereo unspecified), the IC50 was 19 µM (active). As for `COc1cc(CNc2ccc(N3CCCCC3)cc2)ccc1OCC(=O)NC(C)(C)C`, the concentration for half-maximal inhibition (IC50) was 4.51 µM (active). In the case of `O=c1[nH]sc2ccccc12`, the IC50 result was “inactive”.

Turning to `Cc1c(N=C2NC(=O)/C(=C/c3ccc(O)cc3)S2)c(=O)n(-c2ccccc2)n1C`, the IC50 is 10 µM (active). With `COc1ccccc1CN(C(=O)CNC(=O)c1ccco1)C(C(=O)NCC1CCCO1)c1ccc(OC)c(OC)c1` (stereo unspecified), the IC50 entry is “inactive”.

As for `O=C(O)c1ccccc1NS(=O)(=O)c1cccc(-n2sc3ccccc3c2=O)c1`, the IC50 was 9.24 µM (active). With `Nc1nc2ccc(S(=O)(=O)N3CCCCC3)cc2s1`, the IC50 result is “inactive”. `COc1cc(C=O)c(Cl)cc1OCC(N)=O`: the IC50 entry is “inactive”. Next, `CS(=O)(=O)N1CCc2cc(C(=O)Nc3ccc(O)cc3)ccc21`: 7.2 µM (active); `CCC(C)(C)n1nnnc1C(c1ccc2ncccc2c1)N1CCN(c2ccc(O)cc2)CC1` (stereo unspecified): 5.17 µM (active). On to `CC1=C(C)CS(=O)N(S(=O)(=O)c2ccc(Cl)cc2)C1` (stereo unspecified), for which the IC50 entry is “inactive”. Next, `O=S(=O)(c1cccs1)N1CCN(c2ccc(O)cc2)CC1`: 5.21 µM (active). As to `O=C(Nc1ccc(O)cc1)/C(=C/c1ccco1)NC(=O)c1ccccc1`, the IC50 is 3.43 µM (active). To `Cc1ccccc1NS(=O)(=O)c1cc(C(=O)NCCC2=CCCCC2)ccc1C` belongs “inactive”; to `COc1cc(CNc2ccc(N3CCOCC3)cc2)ccc1OCC(=O)NC(C)(C)C`, 4.7 µM (active); to `Oc1ccc(/C=C/c2cc(O)cc(O)c2)cc1`, 11.3 µM (active). For the molecule `O=C(CN1C(=O)/C(=C/c2ccco2)SC1=S)NC1CCS(=O)(=O)C1` (stereo unspecified), the IC50 is 35.1 µM (active). As for `CCN(CC)c1ccc(NC(=O)COC(=O)COc2ccccc2[N+](=O)[O-])cc1`, the IC50 is 6.35 µM (active). To `O=C(Nc1nnc(COc2ccccc2)s1)C1CCN(S(=O)(=O)c2ccc(Cl)cc2)CC1` belongs “inactive”. To `N#Cc1nc(Cc2cccc3ccccc23)oc1NCCN1CCOCC1` belongs “inactive”. Regarding `CN=C1S/C(=C\c2ccc(O)c(OC)c2)C(=O)N1C`, the IC50 is 4.35 µM (active). Next, `COc1cc(/C=N/NC(=O)Cn2nnc3ccccc32)ccc1O`: 2.86 µM (active). For `CCCC1=NN2C(=N)/C(=C\c3ccc(SCc4ccco4)o3)C(=O)N=C2S1`, the IC50 result was “inactive”. For `CN(C)c1ccc(NC(=O)c2ccc(N3CCOCC3)nc2)cc1`, the IC50 is 3.34 µM (active).

Take `CCOc1cc(C(c2c(C)[nH][nH]c2=O)c2c(C)[nH][nH]c2=O)ccc1O`: the IC50 was 4.65 µM (active). As to `O=C(O)CN1C(=O)/C(=C\C(Br)=C\c2ccccc2)SC1=S`, the IC50 result was “inactive”. `COc1cc2c(cc1OC)-c1cc(Nc3ccc(N(C)C)cc3)nc(=O)n1CC2`: the IC50 was 1.76 µM (active).

On to `C=CCNc1nnc(SC2CC(=O)N(c3ccc(OC)cc3)C2=O)s1` (stereo unspecified), for which the IC50 was 11.2 µM (active). Consider `C=CCSC1=NC(=O)/C(=C/c2cccs2)S1`, for which the IC50 entry was “inactive”.

In the case of `Oc1ccc(/C=N/N=C/c2ccc(O)c(O)c2)cc1O`, the IC50 is 2.99 µM (active).

In the case of `Nc1nc2ccc(N3CCOCC3)cc2s1`, the IC50 is 3.09 µM (active). For the molecule `Cc1ccc(S(=O)(=O)N2CCN(CC(=O)N/N=C\c3ccc(O)c(O)c3)CC2)cc1`, the IC50 was 3.2 µM (active). Turning to `Cc1ccc(OCCC(=O)N2CCN(c3ccc(O)cc3)CC2)cc1`, the IC50 is 4.43 µM (active).

A word on the IC50: it is the concentration that gives 50% inhibition.
